Test results taken from PubChem BioAssay AID1159580 (chemical genetic matrix, 2015).
Values joined by “and” are separate entries in the source; they are usually repeats but may differ in a detail not shown here. Equal entries are not always repeated. About 2,000 (36%) of roughly 5,500 compounds were called active. Not shown: some 18% with an inconclusive outcome. Rule as the data show it: active = normalized growth mostly below about 0.91 (no sharp cut-off); inconclusive = no clear call, values can overlap the other calls; inactive = mostly above about 0.92. Some of the results follow.

Test: chemical genetic growth profiling, strain panel (AID 1159580);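 also: tested at 20 µM; growth read once vehicle control cultures reached saturation at 30 °C; 1 = growth at the plate median or of vehicle wells; lower values mean less growth of the strain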
Details: S. cerevisiae deletion strains, growth OD

Measured: normalized growth

C/C=C1\[C@H]2C=C(C)C[C@]1(N)c1ccc(=O)[nH]c1C2
inactive: locus YAL013W, strain DEP1, stronger effect = lower value 1.01 | locus YAL021C, strain ccr4, stronger effect = lower value 1 | locus YAL026C, strain drs2, stronger effect = lower value 1.03 | locus YAL030W, strain snc1, stronger effect = lower value 1.02 | locus YBL061C, strain skt5, stronger effect = lower value 1.01 | locus YBR009C, strain hhf1, stronger effect = lower value 1.03 | locus YBR021W, strain FUR4, stronger effect = lower value 1.01 | locus YBR023C, strain chs3, stronger effect = lower value 1.02 | locus YBR171W, strain sec66, stronger effect = lower value 1.03 | locus YBR229C, strain ROT2, stronger effect = lower value 1.01 | locus YBR231C, strain swc5, stronger effect = lower value 1.02 | locus YBR279W, strain paf1, stronger effect = lower value 1.02 | locus YCL011C, strain gbp2, stronger effect = lower value 1.02 | locus YCL016C, strain dcc1, stronger effect = lower value 1.01 | locus YCL029C, strain bik1, stronger effect = lower value 1.02 | locus YCL061C, strain MRC1, stronger effect = lower value 1.02 | locus YCL069W, strain vba3, stronger effect = lower value 1.02 | locus YCR088W, strain abp1, stronger effect = lower value 1.02 | locus YDL005C, strain med2, stronger effect = lower value 1.04 | locus YDL035C, strain GPR1, stronger effect = lower value 1.01 | locus YDL040C, strain nat1, stronger effect = lower value 1.01 | locus YDL074C, strain BRE1, stronger effect = lower value 1.01 | locus YDL101C, strain DUN1, stronger effect = lower value 1.01 | locus YDL134C, strain PPH21, stronger effect = lower value 1.01 | locus YDL185W, strain tfp1, stronger effect = lower value 1.02 | locus YDL192W, strain arf1, stronger effect = lower value 1.02 | locus YDR001C, strain nth1, stronger effect = lower value 1.01 | locus YDR069C, strain doa4, stronger effect = lower value 1.03 | locus YDR101C, strain arx1, stronger effect = lower value 1 | locus YDR137W, strain rgp1, stronger effect = lower value 1.01 | locus YDR150W, strain NUM1, stronger effect = lower value 1.02 | locus YDR159W, strain sac3, stronger effect = lower value 1.03 | locus YDR162C, strain NBP2, stronger effect = lower value 1.02 | locus YDR195W, strain ref2 0.989 | locus YDR297W, strain sur2, stronger effect = lower value 1.01 | locus YDR318W, strain mcm21, stronger effect = lower value 1.02 | locus YDR334W, strain swr1, stronger effect = lower value 1.03 | locus YDR335W, strain msn5, stronger effect = lower value 1.02 | locus YDR388W, stronger effect = lower value 1.01 | locus YDR392W, strain spt3, stronger effect = lower value 0.966 | locus YDR502C, strain sam2, stronger effect = lower value 1.01 | locus YEL003W, strain gim4, stronger effect = lower value 1.03 | locus YEL037C, strain rad23, stronger effect = lower value 1.02 | locus YEL061C, strain CIN8 (second series), stronger effect = lower value 1.03 | locus YEL061C, strain CIN8, stronger effect = lower value 1.01 | locus YER015W, strain faa2, stronger effect = lower value 1.02 | locus YER016W, strain bim1, stronger effect = lower value 1.03 | locus YER110C, stronger effect = lower value 1.01 | locus YER111C, strain swi4, stronger effect = lower value 1.03 | locus YER155C, strain BEM2 (second series), stronger effect = lower value 1.04 | locus YER155C, strain BEM2, stronger effect = lower value 1 | locus YER167W, strain BCK2, stronger effect = lower value 1.02 | locus YFR010W, strain ubp6, stronger effect = lower value 1.03 | locus YGL078C, strain dbp3, stronger effect = lower value 1.01 | locus YGL086W, strain mad1, stronger effect = lower value 1.01 | locus YGL167C, strain pmr1, stronger effect = lower value 1.02 | locus YGL173C, strain kem1, stronger effect = lower value 1.04 | locus YGL227W, strain vid30, stronger effect = lower value 1.03 | locus YGL240W, strain doc1, stronger effect = lower value 1.04 | locus YGL248W, strain PDE1, stronger effect = lower value 1.01 | locus YGL253W, strain hxk2, stronger effect = lower value 1.02 | locus YGR078C, strain PAC10, stronger effect = lower value 1.01 | locus YGR135W, strain pre9, stronger effect = lower value 1 | locus YGR229C, strain SMI1, stronger effect = lower value 1.01 | locus YGR252W, strain gcn5, stronger effect = lower value 1.01 | locus YHR013C, strain ard1, stronger effect = lower value 1.02 | locus YHR027C, strain rpn1, stronger effect = lower value 1.03 | locus YHR030C, strain SLT2, stronger effect = lower value 1 and 1.02 | locus YHR079C, strain IRE1 (second series), stronger effect = lower value 1.01 | locus YHR079C, strain IRE1, stronger effect = lower value 1.01 | locus YHR094C, strain hxt1, stronger effect = lower value 1.01 | locus YHR129C, strain ARP1, stronger effect = lower value 1 | locus YHR142W, strain chs7, stronger effect = lower value 0.992 | locus YHR200W, strain rpn10, stronger effect = lower value 1.02 | locus YIL066C, strain RNR3, stronger effect = lower value 1.02 | locus YIL073C, strain SPO22, stronger effect = lower value 1.08 | locus YIL125W, strain kgd1, stronger effect = lower value 1.02 | locus YIR030C, strain dcg1, stronger effect = lower value 1.01 | locus YJL092W, strain hpr5, stronger effect = lower value 1.03 | locus YJL095W, strain BCK1 (second series), stronger effect = lower value 1.01 | locus YJL095W, strain BCK1, stronger effect = lower value 0.989 and 0.995 | locus YJL115W, strain asf1, stronger effect = lower value 1.02 | locus YJL129C, strain trk1, stronger effect = lower value 1.02 | locus YJL134W, strain LCB3, stronger effect = lower value 1.01 | locus YJL154C, strain vps35, stronger effect = lower value 1.02 | locus YJL164C, strain tpk1, stronger effect = lower value 1.01 | locus YJL166W, strain qcr8, stronger effect = lower value 1.02 | locus YJL168C, strain set2, stronger effect = lower value 1.01 | locus YJL187C, strain SWE1 (second series), stronger effect = lower value 1 | locus YJL187C, strain SWE1, stronger effect = lower value 1.02 | locus YJR043C, strain POL32, stronger effect = lower value 1.01 | locus YJR066W, strain TOR1, stronger effect = lower value 0.96
